According to PubChem BioAssay AID1851 (National Center for Advancing Translational Sciences (NCATS), 2009):
Screen size: about 16,000 compounds; about 5,700 (36%) were called active. About 24% were inconclusive and are not listed. Some of the results follow. Unmarked numbers belong to inactive results. Calls follow the shape of the dose curve; as a rule, active = well fitted curve in the direction sought with a large enough effect; inconclusive = small, poorly fitted or top-dose-only effect, or effect the other way; inactive = no such curve, though single readings can be large or run the other way.
% is scaled to controls: 0 for no effect and ±100 for the full control effect.

What follows are molecules tested against Cytochrome P450 1A2 (Homo sapiens) (UniProt P05177) (assay: Cytochrome panel assay with activity outcomes). Settings: recombinant CYP, pro-luciferin dealkylation, luminescence, p450-cyp1a2; series mostly up to 57.1 µM.
Sequence of Cytochrome P450 1A2 (Homo sapiens) (P05177 whole entry, looked up): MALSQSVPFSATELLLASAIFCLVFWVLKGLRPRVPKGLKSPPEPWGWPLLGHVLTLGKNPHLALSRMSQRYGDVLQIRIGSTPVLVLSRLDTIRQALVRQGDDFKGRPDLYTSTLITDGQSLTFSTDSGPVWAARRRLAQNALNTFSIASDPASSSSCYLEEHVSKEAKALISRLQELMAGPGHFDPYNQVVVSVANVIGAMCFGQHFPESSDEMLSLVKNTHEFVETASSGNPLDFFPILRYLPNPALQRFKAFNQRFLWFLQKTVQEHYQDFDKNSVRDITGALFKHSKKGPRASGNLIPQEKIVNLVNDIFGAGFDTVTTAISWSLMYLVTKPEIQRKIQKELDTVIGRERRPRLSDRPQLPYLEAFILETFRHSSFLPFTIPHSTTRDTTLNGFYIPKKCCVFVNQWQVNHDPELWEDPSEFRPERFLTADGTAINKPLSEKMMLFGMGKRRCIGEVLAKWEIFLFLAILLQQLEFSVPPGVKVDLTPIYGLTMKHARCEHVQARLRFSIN
Molecule `O=[N+]([O-])c1cc(Cc2cc([N+](=O)[O-])c3cccnc3c2O)c(O)c2ncccc12` has an activity, negative = inhibition of -31.1% [at 2.29 µM]. With `Cc1ccc(C(=O)N/N=C/c2sc(=O)n(Cc3cccc(C(=O)O)c3)c2Cl)cc1` the AC50 was “inactive”. With `O=C(Nc1cccc(F)c1)N1CC2(CCN(C(=O)c3cnccn3)CC2)C1` the AC50 was “inactive”. `CCOC(=O)c1sc(N(Cc2ccccc2)C(=O)CN2C(=O)CN(C)C2=O)nc1C` was tested, and the AC50 was 20 µM (active). In the case of `CCN(CC)C(=O)c1sc2[nH]c(=S)n(-c3ccccc3)c(=O)c2c1C`, the AC50 is reported as “inactive”. For `N[C@@H]1CONC1=O`, the AC50 was “inactive”. `CCN(/C=N/c1sc2c(c1C#N)CCCCC2)CC` was tested, and the AC50 was 2.51 µM (active). In the case of `CCCN(CCC)C(=O)[C@@H](CCC(=O)O)NC(=O)c1ccccc1`, the AC50 is reported as “inactive”. For `Cc1ccccc1-c1nccc(NCCN2CCOCC2)n1`, the AC50 was 5.01 µM (active). With `CC1(C)OC(C(N)=O)C(C(N)=O)O1` (centres undefined) the AC50 was “inactive”. For `CC(C)CCNC(=O)Cc1ccccc1[N+](=O)[O-]`, the AC50 was “inactive”. With `O=C(c1cc(C(F)(F)F)cc(C(F)(F)F)c1)N1CCC2(CC1)CCN(c1ncccn1)CC2` the AC50 was “inactive”. `COc1ccc(-c2cc(C(=O)Nc3cc(OC)c(OC)c(OC)c3)no2)cc1OC` was tested, and the AC50 was “inactive”. In the case of `Oc1c(Cl)cc(CN(Cc2cc(Cl)c(O)c(Cl)c2)C2CCCCC2)cc1Cl`, the activity, negative = inhibition is reported as 11.3% [at 2.29 µM]. With `O=C(Nc1ccc2ccccc2c1)[C@H]1C[C@@H]1[C@H](NP(=O)(c1ccccc1)c1ccccc1)c1ccccc1` the AC50 was 10 µM (active). For `COc1cccc(CN2C(=O)N(C(C)C)C(N(O)C(=O)NC(C)C)C2(C)C)c1OC` (centres undefined), the AC50 was “inactive”. `N=C1SCC(=O)N1c1nc(-c2ccccc2)cs1` was tested, and the AC50 was 1.41 µM (active). `C[C@H](N)C1CCC(C(=O)Nc2ccncc2)CC1` (some centres undefined) was tested, and the AC50 was “inactive”. For `COc1cnc(SCc2ccc(Cl)cc2)nc1Cl`, the AC50 was 12.6 µM (active). With `COc1ccc(CNCCc2ccccc2)cc1OCC(N)=O` the AC50 was “inactive”. For `CNC(=O)c1sc(SC)cc1-c1ccc(Cl)cc1`, the AC50 was 0.355 µM (active). `O=C(O)c1nn(-c2ccccc2-c2n[nH]c(=O)[nH]c2=O)c(=O)[nH]c1=O` showed an activity, negative = inhibition of -21.2% [at 11.4 µM]. With `Cc1ccc(N=Nc2c(O)c3ccccc3[nH]c2=O)c(S(=O)(=O)N(C)C)c1` the activity, negative = inhibition was -14.6% [at 2.29 µM]. With `O=C(NCc1cccc(C(F)(F)F)c1)c1cc(Cl)cc(Cl)c1` the AC50 was 12.6 µM (active). With `Cc1nnc(SCc2nc(N)nc(Nc3ccccc3)n2)s1` the AC50 was 4.47 µM (active). With `CCc1sc(N(C(=O)Cc2ccccc2)c2cccc(F)c2)nc1-c1ccc(C)cc1` the AC50 was “inactive”. `Cc1cc(C)c(-c2cc([C@H](C)O/N=C\[C@@H](C)[C@H](OCc3ccccc3)C(C)C)on2)c(C)c1` showed an activity, negative = inhibition of 5.92% [at 11.4 µM]. In the case of `CCC(=S)/C=C1\Sc2ccccc2N1CCCS(=O)(=O)O`, the AC50 is reported as “inactive”. In the case of `O=C(NNC(=O)c1cc(-c2ccc(Cl)c(Cl)c2)nc2ccccc12)Nc1ccccc1`, the AC50 is reported as 3.55 µM (active). With `COc1cccc(-c2nccc(NC3CCNCC3)n2)c1` the AC50 was 6.31 µM (active). In the case of `CCc1ncc(CO)n1Cc1cccc2ccccc12`, the activity, negative = inhibition is reported as -6.53% [at 11.4 µM]. For `O=C(c1cnccn1)N1CCC[C@@]2(CCN(c3ccncc3)C2)C1`, the AC50 was “inactive”. For `CCSc1nnc(-c2ccc(Cl)cc2)c2ccccc12`, the AC50 was 7.08 µM (active). In the case of `[O-][n+]1c(CN2CCCCC2)nc2cccc3c2c1-c1ccccc1-3`, the AC50 is reported as 1.58 µM (active). With `COc1ccc(Oc2c(Cl)cnn(-c3ccccc3)c2=O)cc1` the AC50 was 7.08 µM (active). For `CC(=O)N1CCC[C@@]2(CCN(c3ncccn3)C2)C1`, the AC50 was “inactive”. In the case of `CN(C)C(=O)c1ccc(-c2ccc3ncnc(N4CCNCC4)c3c2)cc1`, the AC50 is reported as “inactive”. For `CC(=O)N(/N=C/c1cccc(C)c1)c1nc(-c2ccc(Br)cc2)cs1`, the AC50 was 1.41 µM (active). With `COc1ccc(-c2nc3ccccc3c(=O)n2N)cc1` the AC50 was 25.1 µM (active). With `NCC[C@H](O)C(=O)N[C@H]1C[C@@H](N)[C@@H](O[C@H]2O[C@@H](CN)[C@@H](O)[C@@H](O)[C@@H]2O)[C@@H](O)[C@@H]1O[C@H]1O[C@@H](CO)[C@@H](O)[C@@H](N)[C@@H]1O` the AC50 was “inactive”. For `NCCCCCCCCCCN`, the AC50 was “inactive”. `COc1ccc([C@H]2Sc3ccccc3N(CCN(C)C)C(=O)[C@H]2OC(C)=O)cc1` was tested, and the AC50 was “inactive”. With `O=c1c(-c2ccc(F)cc2)nc2cnc(N3CCOCC3)nc2n1Cc1cccs1` the AC50 was 12.6 µM (active). With `Cc1ccc(N=C/C(C(=O)C(F)(F)F)=C(\O)c2cccs2)cc1` the AC50 was 12.6 µM (active). `CCCCCCC1CC(C)(/C(C)=N/NC(N)=O)OC1=O` (centres undefined) was tested, and the AC50 was “inactive”. With `c1ccc(Nc2ncncc2-c2ccc3c(c2)OCO3)cc1` the AC50 was 0.316 µM (active). For `N#Cc1cccc(-c2ccc3ncnc(N4CCNCC4)c3c2)c1`, the AC50 was 0.631 µM (active). For `N[C@H](C(=O)N[C@@H]1C(=O)N2C(C(=O)O)=C(Cl)CS[C@@H]12)c1ccccc1`, the AC50 was “inactive”. With `CC(=O)NCCNc1nc(-c2ccccc2C)nc2ccccc12` the AC50 was 6.31 µM (active). In the case of `CNC(=O)c1nnn(Cc2ccccc2)c1NC(=O)C(F)(F)F`, the AC50 is reported as “inactive”. With `Cc1nnsc1SC(C)C(=O)O` (centres undefined) the AC50 was “inactive”. In the case of `CN(C)C=Nc1ccc2nn(-c3ccccc3)nc2c1`, the AC50 is reported as 0.708 µM (active). For `COC(=O)[C@@]1(Cc2ccc(OC)cc2)[C@H]2c3cc(C(=O)N4CCCC4)n(Cc4cc(F)cc5c4OCOC5)c3C[C@H]2CN1C(=O)c1ccccc1`, the AC50 was “inactive”. In the case of `CN(N=O)c1ccc(/C=C\c2ccnc3ccccc23)cc1`, the AC50 is reported as 0.158 µM (active). `Cc1ccc(SCc2[nH]nc3c2C(C(C)C)C(C#N)=C(N)O3)cc1` (centres undefined) was tested, and the AC50 was 12.6 µM (active). For `CN(C)CC/C=C1\c2ccccc2COc2ccccc21`, the AC50 was 15.8 µM (active). With `O=C(Cc1ccc(Cl)cc1)Nc1cccc(-c2nnc(-c3ccco3)o2)c1` the AC50 was “inactive”. In the case of `FC(F)(F)c1ccccc1-c1nc(NC2CC2)c2ccccc2n1`, the AC50 is reported as 0.398 µM (active). For `CN(C)c1ccc(/C=N\NC(=O)c2cnc3ccccc3c2)cc1`, the AC50 was 1.58 µM (active).
